Screening results: PubChem, National Center for Advancing Translational Sciences (NCATS)
D3 antag – antagonists of human D3 dopamine receptor. P35462. AID 652054. max response, negative = inhibition, %. D3R cells, DiscoveRx beta-arrestin luminescence, antagonist mode; stronger effect = lower value. hit rate 2.5% among 360,000; in the data active means max response below about -50%; inconclusive means no clear call, values can overlap the other calls; further: on the % scale 0 is the no-effect control and ±100 the full control effect
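Cells plated overnight at 1500 cells/well, then exposed to library compounds with dopamine controls for 90 minutes at 37 degrees C. DiscoveRx reagent added for 30–60 minutes at room temperature; luminescence read, quantitative HTS format.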
D1 PAM – human D1 dopamine receptor positive modulation | potentiation, % at 10 µM | hit rate 0.036% among 360,000 | AID 504651 | HEK293 TREx D1 cells, calcium flux, dopamine EC20 potentiation | P21728; in the data active means potentiation above about 30%; further: 0% is about no effect
Target sequence (P21728 whole entry, looked up): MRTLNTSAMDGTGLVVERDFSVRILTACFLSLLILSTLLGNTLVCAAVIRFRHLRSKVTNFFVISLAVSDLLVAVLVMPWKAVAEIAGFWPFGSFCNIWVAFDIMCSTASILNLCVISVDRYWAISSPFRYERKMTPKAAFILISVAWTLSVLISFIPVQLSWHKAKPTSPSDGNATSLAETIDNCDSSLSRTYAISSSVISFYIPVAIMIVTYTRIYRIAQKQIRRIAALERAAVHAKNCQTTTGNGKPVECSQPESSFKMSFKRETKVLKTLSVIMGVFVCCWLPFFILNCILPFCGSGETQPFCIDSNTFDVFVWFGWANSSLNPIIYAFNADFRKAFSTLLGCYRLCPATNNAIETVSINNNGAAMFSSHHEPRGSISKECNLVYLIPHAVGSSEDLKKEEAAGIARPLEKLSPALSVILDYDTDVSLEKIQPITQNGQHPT
D1 antagonist – human D1 dopamine receptor antagonism; P21728; hit rate 3.2% among 360,000; activity change, negative = inhibition, % at 10 µM; HEK293 TREx D1 cells, calcium flux, dopamine EC80; stronger effect = lower value; in the data active means activity change below about -30%; further: on the % scale 0 is the no-effect control and ±100 the full control effect
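Kinetic fluorescence of a calcium dye serves as the read-out. D1-expressing Hek293 Trex cells, induced overnight at 30 C, are exposed to compound for 180 s before an EC80 dopamine addition, then read 180 s further.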
D3 ag – D3 dopamine receptor (human) agonism; hit rate 0.58% among 410,000; P35462; D3R DiscoveRx beta-arrestin cells, luminescence, 90 min; max activation, %; in the data active means max activation above about 30%; further: 0% is about no effect
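Agonist-mode cell screen: cells plated at 1500/well and incubated overnight at 37 °C, then exposed to library compounds for 90 min at 37 °C. Detection reagent was added for 30–60 min at room temperature, and luminescence was read.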
D1 ag – human D1 receptor agonism. P21728. HEK293 T-REx D1 cells, calcium flux, agonist mode. activation, % at 2 µM. hit rate 1% among 360,000. AID 504660; in the data active means activation above about 30%; further: 0% is about no effect
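Agonism was scored from calcium flux recorded over 180 s (1 read/s) after pintool compound addition, following a 10-cycle baseline. Cells were inducible force-coupled HEK293 TREx D1, plated overnight at 30 C and loaded with no-wash calcium dye.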
* marks the source's active call; other numbers are inactive results; ? = inconclusive; / = not tested or not shown; ! = a repeat was not active. An excerpt weighted towards active compounds, which were near 6% of everything screened.

SMILES	D3 antag	D1 PAM	D1 antagonist	D3 ag	D1 ag
CCc1ccc2oc(C(=O)Nc3nonc3CC)c(C)c2c1	3	-9	-38*!	-4	7
COc1ccc(-n2nc(C(=O)Nc3ccc(C)cn3)c3c4ccccc4n(C)c3c2=O)cc1Cl	/	5	-4	-4	0
N#Cc1cccc(C#N)c1Oc1ccc(S(=O)(=O)Nc2ccc(Cl)cc2)cc1	-16	-4	-38*	-8	12
COc1cccc(-n2cc(C(=O)Nc3ccccc3C(N)=O)c3ccccc3c2=O)c1	/	-3	-21	0	-1
Cc1ncc(C[n+]2csc(CCOP(=O)(O)OP(=O)(O)O)c2C)c(N)n1	/	/	/	8	/
CSc1ccc(CN(C)C(=O)c2ccc(S(=O)(=O)Nc3c(C)n(C)n(-c4ccccc4)c3=O)cc2)cc1	0	/	/	-4	/
O=C(NCC(=O)N1CCN(C/C=C/c2ccccc2)CC1)c1ccc(OC(F)F)cc1	-8	/	-3	-2	9
CCn1c(=O)c(=O)n(CC)c2cc(N3CCCCC3)c(NC(=O)c3ccccc3OC)cc21	/	-1	12	-5	-1
CC12CCC(C(=O)N(CCCCN3CCN(c4ccccn4)CC3)C1=O)C2(C)C (configuration not stated)	-11	-18	-27	86*	2
COc1cccc(C(C)(O)c2nc(-c3ccoc3)cs2)c1 (configuration not stated)	-95*	/	/	-9	/
COc1ccc(S(=O)(=O)N2CCCCCC2)cc1N(C)S(=O)(=O)c1ccccc1	-7	-10	-42*	-2	11
CN(Cc1nc2ccccc2c(=O)[nH]1)C(=O)c1cc(C2CC2)nn1-c1ccccc1	-60*	/	25	2	4
C[C@@H](CN1CC(=O)NC(=O)C1)N1CC(=O)NC(=O)C1	/	/	/	-21	/
O=C(Nc1cccc2cccnc12)c1csc([C@@H]2O[C@H](CO)[C@H](O)[C@H](O)[C@H]2O)n1	-117*	/	/	-21	/
COc1cc(CN(C)C)cc(C=O)c1O	3	-1	-15	-3	0
CCC(c1nnnn1-c1ccc(OC)cc1)N1CCN(C/C=C/c2ccccc2)CC1 (configuration not stated)	-57*	/	/	-4	/
CN(C(=O)COC(=O)c1cccnc1Nc1ccccc1F)C1CCS(=O)(=O)C1 (configuration not stated)	3	-2	-31*	1	0
COc1ccc(C(NC(=O)C2CCN(CCOc3ccccc3)CC2)c2ccccn2)cc1 (configuration not stated)	?	/	/	4	/
Cc1cc(OCc2cc(C(=O)N3CCN(C)C(=O)[C@@H]3C)no2)cc(C)c1Cl	40	-7	-31*	5	23
Cc1cc(C)cc(NC(=O)C2CCC(CNS(=O)(=O)c3ccc4c(c3)C(C)(C)C(=O)N4C)CC2)c1 (configuration not stated)	/	-3	8	0	6
O=C(NCCc1cccc(Cl)c1)c1ccc(OC2CCN(Cc3ccccn3)CC2)cc1	-59*	-10	-17	-19	9
CN(C)c1ccc(/C=C/C(=O)c2cccnc2)cc1	-11	-9	0	-7	176*
COc1ccc(S(=O)(=O)N2CCCC(C(=O)NCCC(C)C)C2)cc1 (configuration not stated)	-5	-8	-30*	-2	5
Nc1ccc(NC(=O)NC2CCCCC2)cc1[N+](=O)[O-]	-21	-3	-77*	-11	1
CCC(=O)N1CCc2cc(CNS(=O)(=O)c3ccccc3F)ccc21	/	6	-10	-2	5
SMILES	D3 antag	D1 PAM	D1 antagonist	D3 ag	D1 ag
O=C(NC(NC(=S)Nc1ccc(Cl)cc1Cl)C(Cl)(Cl)Cl)c1cccc([N+](=O)[O-])c1 (configuration not stated)	-58*	-6	-25	-2	20
OC(CSc1c(Cl)cccc1Cl)CN1CCN(c2ccccc2F)CC1 (configuration not stated)	-56*	-4	15	20	7
Cc1ccc(CNC(=O)C2CCN(S(=O)(=O)c3c(C)noc3/C=C/c3ccco3)CC2)cc1	-6	-10	-48*	1	9
CCN(CCCNC(=O)CN1N=C(c2ccc(OC)cc2)CCC1=O)c1cccc(C)c1	/	-4	-40*	-13	0
O=C(NCCCN1CCCC1=O)c1cccc(NS(=O)(=O)c2ccccc2)c1	7	3	7	4	3
Cc1nn(C(=O)COc2ccc(Cl)cc2)c(C)c1Sc1ccccc1	/	-4	-37*	-13	12
O=C1CSC(c2cccnc2)N1c1cccc(Cl)c1 (configuration not stated)	13	0	-9	-2	2
COC(=O)c1sccc1NC(=S)N(C)C1CCCCC1	20	-7	6	2	0
O=[N+]([O-])c1ccc(/C=N\O)o1	/	/	/	-3	/
CCCCNC(=O)CCn1c(=O)c2ccccc2n(Cc2cccc(Cl)c2)c1=O	/	1	5	7	-1
COc1ccc(Cl)cc1C(=O)NCC(c1ccco1)N(C)C (configuration not stated)	-79*	0	28	-16	0
Cc1ccccc1S(=O)(=O)Nc1cccnc1	12	-4	1	3	1
CC(=O)c1c(C)[nH]c(C(=O)CN(C)CC(=O)Nc2ccccc2Cl)c1C	1	/	/	-10	/
CCOC(=O)c1c(C)n(C)c2ccc(OCC(O)Cn3nc(C)cc3C)cc12 (configuration not stated)	37	0	-23	-3	-1
CN(C)c1ccc(/C=C/C(=O)c2ccccc2O)cc1	-26	-1	-25	-10	35*
CC(O)(c1ccccc1)c1nc(-c2cc3ccccc3o2)cs1 (configuration not stated)	-58*	/	/	-11	/
O=C(C1CC1)N1CCc2cc(Br)cc(S(=O)(=O)NCc3ccco3)c21	?	4	-31*	-4	1
Cc1cccc(C(C)C)c1NC(=O)C1CCCN1S(=O)(=O)c1cccc2nsnc12 (configuration not stated)	/	-1	4	7	0
CCOc1nc(Nc2ccc(OC)cc2OC)nc(OCC)n1	-3	-5	-31*	-4	6
CCN1CC2=C(OC(N)=C(C#N)C2c2ccccc2)/C(=C\c2ccccc2)C1 (configuration not stated)	-11	-5	-73*	-18	2
Cc1nn(C)c2c1c(-c1ccccc1)cc(=O)n2C(C)C(=O)NCCc1ccc(Cl)cc1 (configuration not stated)	/	-2	-3	-1	2
O=[N+]([O-])c1ccc(Nc2nc(NCCO)nc(N3CCCC3)n2)cc1	-10	3	-18	9	0
O=C(/C=C/c1cccc([N+](=O)[O-])c1)NCCN1C(=O)S/C(=C\c2ccc(F)cc2)C1=O	-13	-4	-40*	-6	4
O=C(NC(c1cccnc1)c1ccc2c(c1)OCO2)C1CCN(CCOc2ccc(Cl)cc2Cl)CC1 (configuration not stated)	-69*	/	/	-14	/
CCn1c(SCC(=O)c2ccc(Cl)cc2)nnc1-c1ccoc1C	-61*	4	29	-9	-3
COc1ccccc1CNC(=O)Cc1csc2nc(-c3ccc(Cl)cc3)cn12	/	2	4	1	3
Cc1ccc(NC(=O)CCS(=O)(=O)c2cc(Br)cc3c2N(C(=O)C2CC2)CC3)cc1	/	0	4	-13	3
CC(C)(C)C(=O)N1CCN(c2ccc(NC(=O)c3ccc4c(c3)OCCO4)cc2)CC1	9	-4	-30*	10	5
CCCCCn1c(CNC(=O)CCC)nc2ccccc21	0	-8	-25	-3	4
